Results on 29 molecules are retold here after PubChem BioAssay (NCI).

Holding throughout (assay): NCI-60 one-dose screen, 48 h (100 = growth as untreated, 0 = no growth, -100 = all killed)
For assay [1], the system named is NCI-H226 lung. Particulars: 10 µM.
Assay [2] concerns NCI-H322M lung. The settings on record: 10 µM unless noted.
In assay [3] the test system is HOP-62 NSCLC. Particulars: 10 µM unless noted.
Assay [4] has as its system NCI-H460 lung. Particulars: 10 µM unless noted.
In assay [5] the test system is NCI-H522 lung. The settings on record: 10 µM.
Assay [6] deals with A549/ATCC NSCLC. Particulars: 10 µM unless noted.
Assay [7] concerns 786-0 renal. Particulars: 10 µM unless noted.
In assay [8] the test system is COLO 205 colon. The settings on record: 10 µM unless noted.
Assay [9] deals with HOP-92 NSCLC. Particulars: 10 µM unless noted.

About 83,000 compounds went through this panel and 20% of them were active in at least one assay; those are over-represented in the sample as a whole.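 A percent growth of 40 corresponds to 60% growth inhibition; 0 means no net growth; -100 means all cells died. Active threshold: below 10.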 Values without a mark were called inactive. The source made the active and inactive calls.

In the case of `Cn1c2ccc(Cl)cc2c2nn(C(=O)c3ccccc3)c(=O)nc21`, the growth in assay [1] is 93.7%; in assay [2], 106%; in assay [3], 101%; in [4], 105%; in [5], 101%; in assay [6] it was 113%. The growth in assay [7] is 113%; in [8], 123%.
Consider `CC(=O)N(CC(O)CO)c1c(I)c(C(=O)NCCO)c(I)c(C(=O)NCC(O)CO)c1I` (centres undefined), for which the growth is 98.7% in [1]; 93% in assay [2]; 99.2% in assay [3]; 111% in assay [4]; 97.8% in assay [5]; 100% in assay [6]. Also, the growth in assay [7] is 91%; in assay [8], 105%.
For `COc1ccc(C(=O)COc2cccc(/C=C3\CSc4ccc(C)cc4C3=O)c2)cc1`, the growth is 77.7% in assay [1]; 104% in [2]; 104% in assay [3]; 98.5% in assay [9]; 45.8% in assay [5]; 96% in assay [6]. Also, the growth was 100% in assay [7] and 116% in assay [8].
Turning to `C=CC(=O)N1CC2(CC(n3nc(-c4ccc(Oc5ccccc5)cc4)c4c(N)ncnc43)C2)C1`, the growth in assay [1] was 15.8%; in assay [2], 31.1%; in assay [3] it was 35.7%; in assay [4], 40.5%; in assay [9] it was 20%; in assay [6] it was 39.2%. In addition, the growth in [7] is 35.5%.
Regarding `NC(=O)c1cc(I)ccc1NC(=O)COc1ccccc1`, the growth in [1] was 64.2%; in [2] it was 48.3%; in assay [3], 21.7%; in assay [4], 6.3% (active); in assay [5], 0.734% (active); in [6], 18.3%. Besides, the growth is 33.7% in assay [7] and 12.2% in assay [8].
With `Cc1cc(Cl)c2c(Cl)ccc(Cl)c2n1`, the growth was 110% in [1]; 102% in assay [3]; 111% in [4]; 93.7% in assay [9]; 83% in [5]; 95.4% in assay [6]. For the same molecule, the growth in [7] was 101%; in assay [8], 114%.
Regarding `COc1ccc(-c2c3c(N)c4c(nc3nc3c2c(C)nn3-c2ccccc2)CCCCC4)cc1`, the growth in assay [1] was 99.4%; in [3], 84.6%; in assay [4] it was 82.8%; in assay [9], 32.2%; in [5], 50.2%; in assay [6], 81.3%. Further, the figures for the growth in assay [7] and in assay [8] were 79.2% and 74.3%, respectively.
In the case of `Cc1nn(-c2ccccc2)c2nc3nc4c(c(N)c3c(-c3ccc(Cl)cc3)c12)CCCC4`, the growth in assay [1] is 83.4%; in assay [3], 106%; in assay [4], 97.4%; in [9] it was 84.4%; in assay [5] it was 90.6%; in assay [6], 94.4%. Moreover, the growth in assay [7] was 86.9%; in assay [8], 94.4%.
With `Cc1nc2cc(Nc3nc(N4CCCCC4)nc(N4CCOCC4)n3)ccc2n1Cc1ccccc1`, the growth is 28.4% in [1]; 44.5% in assay [3]; 4.87% (active) in assay [4]; -28.2% (active) in [9]; 37.9% in assay [5]; -0.889% (active) in assay [6]. Also, the results for the growth in assay [7] and in assay [8] were 10.9% and 41%, respectively.
For `CCN(C(=O)c1ccc2c3c(cccc13)C=C2)c1ccccc1`, the growth is 93.3% in assay [1]; 99.8% in assay [3]; 111% in [4]; 86.5% in [9]; 79.1% in [5]; 80.2% in [6]. Further, the values for the growth in [7] and in assay [8] were 91.1% and 119%, respectively.
As to `Cn1c2c(cc(S(=O)(=O)c3ccccc3)c1=O)CCc1c-2cnn1-c1ccccc1Cl`, the growth in assay [1] is 117%; in [3], 113%; in assay [4] it was 106%; in [9] it was 90.8%; in assay [5] it was -72.1% (active); in assay [6], 86.7%. For the same molecule, the growth in [7] was 102%; in assay [8] it was 113%.
As to `Cc1nc2cc(Nc3nc(Nc4ccc(F)cc4)nc(N4CCN(C)CC4)n3)ccc2n1Cc1ccccc1`, the growth in [1] was 65%; in assay [3], 58.2%; in [4] it was 3.42% (active); in assay [9] it was 2.5% (active); in assay [5] it was -55.1% (active); in assay [6], 7.21% (active). Also, the growth in assay [7] was -83.1% (active); in assay [8], -55.5% (active).
On to `COc1ccc(-c2c3c(N)c4c(nc3nc3c2c(C)nn3-c2ccccc2)CCCC4)cc1`, for which the growth in assay [1] is 86.9%; in assay [3] it was 89.3%; in assay [4], 73.8%; in assay [9] it was 28.9%; in assay [5], 60.6%; in [6], 76.6%. For the same molecule, the growth in [7] is 70.8%; in [8] it was 73.4%.
In the case of `O=C1CC2c3cc(-c4cc5ccccc5o4)ccc3CCN2C(=O)N1c1ccccc1` (centres undefined), the growth was 93.5% in [1]; 82.9% in assay [3]; 87.6% in assay [4]; 47.2% in assay [9]; 69.9% in assay [5]; 80% in assay [6]. The growth is 92.8% in [7] and 96.2% in assay [8].
For `CCCCC/C=C\C/C=C/CCCCCCCCNC(=O)Nc1ccc([N+](=O)[O-])cc1`, the growth is 93.5% in assay [1]; 120% in [2]; 84.4% in [4]; -1.17% (active) in [9]; 41.5% in assay [5]; 97% in assay [6]. Further, the figures for the growth in [7] and in assay [8] were 102% and 95%, respectively.
Take `CSc1ccc(OC(C)=O)cc1C`: the growth in assay [1] was 98.3%; in [3], 79.4%; in [4] it was 104%; in [9], 97.2%; in assay [5] it was 105%; in assay [6], 101%. Also, the growth in assay [7] is 98.1%; in assay [8] it was 104%.
As to `C=C(C)CCCC(C)CC#N` (centres undefined), the growth in assay [1] was 99.4%; in assay [3] it was 90.7%; in assay [4] it was 107%; in [9], 95.1%; in assay [5] it was 90.3%; in [6], 99.9%. For the same molecule, the figures for the growth in assay [7] and in assay [8] were 97.3% and 106%, respectively.
On to `Cc1nc2cc(Nc3nc(N4CCOCC4)nc(N4CCN(C)CC4)n3)ccc2n1Cc1ccccc1`, for which the growth is 71.3% in assay [1]; 95% in assay [3]; 107% in assay [4]; 82.9% in assay [9]; 92.6% in assay [5]; 102% in assay [6]. For the same molecule, the results for the growth in assay [7] and in assay [8] were 97.5% and 111%, respectively.
`CCCC1=NNC(=O)C1`: the growth in assay [1] is 108%; in [3], 99%; in [4], 109%; in [9], 90.7%; in assay [5], 94%; in [6] it was 95.9%. Besides, the values for the growth in assay [7] and in assay [8] were 95.8% and 99.3%, respectively.
Consider `Brc1ccc(Br)nn1`, for which the growth in [1] was -26.8% (active); in assay [2], -97.4% (active); in [4] it was -21.9% (active); in assay [9], -64.7% (active); in [5], -33.2% (active); in assay [6], 5.91% (active). Moreover, the growth in assay [7] was -81% (active); in [8], -92.5% (active).
Take `Cc1ccc(N(CSc2ccc(Cl)cc2)CSc2ccc(Cl)cc2)cc1`: the growth was 71.9% in assay [1]; 64.1% in assay [2]; 56.8% in assay [9]; 39.3% in assay [5]; 28.5% in [6]; 51.5% in [7]. Further, the growth in assay [8] was 118%.
With `Nc1nc(N)c(N=Nc2c(Br)cc(S(N)(=O)=O)cc2Br)c(N)n1`, the growth in [1] is 91.9%; in assay [3] it was 103%; in assay [4], 105%; in assay [9] it was 85%; in [5], 97.9%; in assay [6] it was 97.4%. Moreover, the values for the growth in assay [7] and in [8] were 106% and 104%, respectively.
In the case of `CCCCCCCCCCCC(=O)[O][Sn]([CH2]CCC)([CH2]CCC)[CH2]CCC`, the growth in assay [1] is -66% (active); in [3], -94.9% (active); in [4], -55.2% (active); in assay [9] it was -95.7% (active); in assay [5] it was -96% (active); in assay [6] it was -91.1% (active). The growth in assay [7] was -99.7% (active); in assay [8] it was -78.2% (active).
Regarding `CCCCCCCCCCCCCCCC[N+]1(C)CCOCC1`, the growth in assay [1] was 48.4%; in assay [2], 37.1%; in assay [4] it was 4.21% (active); in assay [9] it was -15.3% (active); in assay [5], -24.8% (active); in assay [6], 24.3%. The growth in [7] is 5.35% (active); in [8] it was -92.3% (active).
With `O/N=C/c1cccs1`, the growth was 107% in [1]; 94.3% in assay [3]; 108% in [4]; 94% in assay [9]; 106% in [5]; 98% in assay [6]. The figures for the growth in [7] and in [8] were 102% and 119%, respectively.
As for `Cn1c(=O)c(S(=O)(=O)c2ccccc2)cc2ccc3c(cnn3-c3ccc(Cl)cc3)c21`, the growth in [1] is 55.6%; in [3], 87.3%; in assay [4] it was 80.7%; in assay [9], 39.8%; in assay [5] it was -18.9% (active); in assay [6] it was 65.5%. For the same molecule, the growth in assay [7] was 51.3%; in assay [8] it was 100%.
Turning to `O=C(COc1ccc(/C=C2\CSc3ccccc3C2=O)cc1)c1ccc(Cl)cc1`, the growth in [1] was 97.9%; in assay [2], 111%; in [3], 94.4%; in [9], 122%; in [5], 99.4%; in assay [6] it was 101%. Further, the growth in assay [7] is 105%; in assay [8] it was 103%.
As for `COc1cccc(-c2ccc3c(c2)C2CCN(Cc4ccccc4)C3C2)c1` (centres undefined), the growth is 99.2% in assay [1]; 72.2% in assay [3]; 93.5% in assay [4]; 41% in assay [9]; 55.1% in assay [5]; 71.2% in [6]. The figures for the growth in assay [7] and in [8] were 77.4% and 79.3%, respectively.
For the molecule `Cc1cc(C)c(S(=O)O)c(C)c1`, the growth is 99% in [1]; 124% in [2]; 93.1% in assay [9]; 101% in [5]; 109% in assay [6]; 112% in assay [7]. The growth in assay [8] was 126%.
